# Bioassay records from PubChem.
# An excerpt weighted towards active compounds, which were near 0.5% of everything screened.
# Tat transport: inhibitors of E. coli Tat protein transport | AID 488895 | E. coli MC4100 TorA-mCherry Tat export, fluorescence | 340,000 tested, 0.036% active | inhibition, % at 10 µM;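 active means mean replicate inhibition at least 50% and at least half of replicates individually reaching 50%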;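 further: exported cargo escapes ClpAP degradation while cytoplasmic cargo is degraded and loses fluorescence; 0% = median of neutral control wells and 100% = median of NaSCN control wells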
# AddAB inh: less growth of phage-infected E. coli with AddAB | AID 435030 | 330,000 tested, 0.29% active | E. coli expressing H. pylori AddAB, absorbance growth | inhibition, % at 11.9 µM; in the data active means inhibition above about 12%;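 further: 0% = vehicle wells of infected cells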
# E coli growth-1: counter-screen for AddAB inhibitors: E. coli growth inhibition. E. coli V3065 growth, OD600 absorbance, 18 h. inhibition, % at 11.9 µM. 330,000 tested, 0.27% active;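 active means inhibition above the campaign's mean inhibition across all tested compounds plus 3 SD, cut at about 9.9% in these data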;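 further: uninfected addAB+ strain grown without phage in ampicillin broth; 0% = DMSO wells and 100% = ciprofloxacin 0.95 µg/ml wells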
# phage Ecoli inh: E. coli growth loss with phage present | growth absorbance | 360,000 tested, 0.26% active | inhibition, % at 11.9 µM; in the data active means inhibition above about 11%
# E coli growth-2: inhibitors of Escherichia coli growth | OD600, 23 h; active compounds read low | OD600 absorbance (no concentration beside the values) | 330,000 tested, 0.21% active;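 active means OD600 absorbance below the run mean of sample wells minus 3.6 SD, in any replicate, cut at about 0.56 in these data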
# RecBCD conf: growth loss of phage-infected V66 E. coli, RecBCD confirmation screen. inhibition, % at 11.9 µM. E. coli V66 + T4 2- phage, growth OD. shares compounds with phage Ecoli inh. 890 tested, 45% active;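 active means mean inhibition over triplicates exceeding the hit threshold derived in the original primary screen, cut at about 11% in these data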
# Ecoli viability: inhibits E. coli viability, flagging RecBCD hits as nonselective | AID 651983 | 890 tested, 29% active | inhibition, % at 11.9 µM | absorbance (OD) growth | shares compounds with phage Ecoli inh; in the data active means inhibition above about 20%;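 further: E. coli strain V66 grown with compound alone and no phage infection; 0% = bacteria with DMSO vehicle only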
# AddAB counter: growth loss of phage-infected AddAB E. coli, RecBCD counter-screen | E. coli expressing H. pylori AddAB + T4 phage, OD growth; gene 2 mutant T4, recBCD-deleted host | 890 tested, 45% active | shares compounds with phage Ecoli inh | inhibition, % at 11.9 µM | AID 651984;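 active means mean inhibition above the solvent-only control wells' mean plus 3 SD, cut at about 22% in these data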;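 further: higher means less bacterial growth from phage killing when AddAB is blocked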
# * marks the source's active call; other numbers are inactive results; / = not tested or not shown.
SMILES,Tat transport,AddAB inh,E coli growth-1,phage Ecoli inh,E coli growth-2,RecBCD conf,Ecoli viability,AddAB counter
NS(=O)(=O)c1ccc(CCNC(=O)CC(NC(=O)c2ccccc2Cl)c2ccccc2)cc1 (stereo not drawn),2,-2,-2,15*,0.67,-1,0,5
COc1ccc(NC(=O)NNC(=O)c2cc(C3CC3)nc3ccccc23)c(OC)c1,-5,2,-3,1,0.68,/,/,/
Nc1nc(N)c2cc(Sc3cccc(C(F)(F)F)c3)ccc2n1,/,/,/,61*,/,67*,58*,86*
CN(C(=O)C1CCC1C(=O)O)c1nc(-c2ccc(Cl)s2)cs1 (stereo not drawn),9,6,1,99*,0.64,-1,0,-2
O=S(=O)(Nc1ncccn1)c1ccc(NC(=S)Nc2ccc(Cl)cc2)cc1,22,7,6,11*,/,4,3,5
CCN(CC)CC1CN(N=Cc2ccc([N+](=O)[O-])o2)C(=O)O1 (stereo not drawn),-9,/,/,39*,0.064*,41*,59*,102*
CN(C)CCn1nnnc1SCC1=C(C(=O)O)N2C(=O)[C@@H](NC(=O)Cc3csc(N)n3)[C@H]2SC1,-3,1,0,99*,/,103*,105*,51*
COc1ccc(C(NC(C)=O)c2cc(Cl)c3cccnc3c2O)cc1 (stereo not drawn),-5,10,20*,14*,0.68,6,9,16
Cc1[nH]nc(SCC(=O)Nc2ccc(C#N)cc2)c1[N+](=O)[O-],-8,10,7,10,/,/,/,/
O=C(COc1ccccc1)N/N=C/c1ccc([N+](=O)[O-])o1,-1,10,9.8*,12*,/,8,7,31*
O=C(Nc1ccc(F)cc1)Nc1csc2ccccc12,/,7,3,13*,0.58,3,5,-2
N#Cc1c2ccc([N+](=O)[O-])cc2[n+]([O-])n1-c1ccccc1,0,37*,38*,17*,/,16*,18,51*
CCn1cc(C(=O)N[C@H](C)c2ccccc2)c(=O)c2cc(F)c(N3CCN(C)CC3)cc21,12,2,-1,-2,0.72,/,/,/
COc1ccc(OC)c(C(=O)Cn2nnc(-c3ccc(N4CCOCC4)cc3)n2)c1,-5,0,0,12*,0.75,-1,-2,3
COc1ccc(C=NNc2nc(C)cc(-c3ccccc3)n2)c(OC)c1,/,/,/,/,0.62,/,/,/
O=c1[nH]c(=O)n(C2CC(O)C(CO)O2)cc1Br (stereo not drawn),1,/,/,11,/,/,/,/
O=c1c(=Cc2ccccn2)sc2n1CN(c1ccccc1)CN=2,/,/,/,/,0.68,/,/,/
O=C(NNC(=S)NC(=O)c1ccco1)c1ccc(NC(=O)c2ccccc2)cc1,-8,1,3,0,0.57,/,/,/
COc1cccc2c1OC(=NO)C(C(=O)Nc1cccc(Br)c1)C2 (stereo not drawn),/,/,/,/,0.67,/,/,/
CC(=O)Nc1ccc(Sc2ccc([N+](=O)[O-])o2)cc1,-22,/,/,21*,0.55,15*,17,72*
O=C(c1ccc(-c2ccccc2)c(F)c1)C1CCCN(CCCn2cccn2)C1 (stereo not drawn),-4,3,1,99*,0.7,1,2,1
NC(=NOC(=O)c1cccs1)c1cccc([N+](=O)[O-])c1,/,/,/,/,0.72,/,/,/
CCOC(=O)c1[nH]c2cc(OC)c(OC)cc2c1NC(=O)c1nonc1C,3,0,0,14*,0.71,0,1,0
O=C(NN=Cc1ccc(N2CCOCC2)s1)c1ccccc1Br,/,/,/,/,0.68,/,/,/
O=c1c2cc([N+](=O)[O-])ccc2sn1-c1ccccc1,/,/,/,4,/,/,/,/
SMILES,Tat transport,AddAB inh,E coli growth-1,phage Ecoli inh,E coli growth-2,RecBCD conf,Ecoli viability,AddAB counter
COc1ccc(N/N=C/c2c(C(=O)O)ccc3ccccc23)cc1,-5,11,16*,11*,/,3,7,6
Cc1ccc(S(=O)(=O)Nc2cc(Cl)c(O)c3ncccc23)cc1,-1,11,11*,12*,/,5,9,9
Nc1ncn([C@H]2C[C@H](O)[C@@H](CO)O2)c(=O)n1,-9,3,4,12*,/,14*,8,34*
CCOC(=O)C1CCCN(C(=O)C=Cc2cc(OC)c(OC)c(OC)c2)C1 (stereo not drawn),/,/,/,/,0.68,/,/,/
Fc1cccc(/C=N/Nc2nncc3ccccc23)c1,8,0,1,3,/,/,/,/
C(=N\Nc1nncc2ccccc12)/c1ccccn1,-7,9,10*,19*,/,20*,27*,24*
CCC(C)C1CN(C(CN2CCCC2CN2C(N)=NCC2Cc2ccccc2)C(C)C)C(=N)N1CCCC1CCCC1 (stereo not drawn),/,/,/,/,0.62,/,/,/
CC(C)c1c(C(=O)N/N=C/c2ccc3c(c2)OCO3)nnn1-c1nonc1N,3,5,-2,-2,/,/,/,/
Cc1cc(Cl)ccc1OCC(=O)NN=Cc1ccc(OC2OC(CO)C(O)C(O)C2O)cc1 (stereo not drawn),/,/,/,/,0.74,/,/,/
CC(C)N=c1scc(-c2cccs2)n1/N=C/c1ccc(O)c(O)c1O,-9,10,7,16*,/,-1,-1,2
CC(=O)NC(c1ccc(Cl)cc1)c1ccc2cccnc2c1O (stereo not drawn),-10,/,/,20*,0.53,12*,16,18
NC(=NOCC(=O)Nc1cccc2ccccc12)c1nonc1N,/,/,/,/,0.64,/,/,/
O=S(c1cc(Cl)cc(Cl)c1O)c1cc(Cl)cc(Cl)c1O,/,/,/,10,/,/,/,/
CCN1C(=NCc2ccc(OC)cc2)NC(c2ccccc2)C(C(=O)OC)C1C (stereo not drawn),/,/,/,/,0.71,/,/,/
CC(=O)N1N=C(c2cccc(O)c2)CC1c1cccs1 (stereo not drawn),2,/,/,11*,0.66,-6,-7,-1
CCCn1c(SCC(=O)NC2CCCC2)nnc1-c1ccccn1,-3,-1,0,38*,0.67,-2,-1,3
Nc1ncnc2c1ncn2[C@@H]1O[C@H](CO)[C@@H](O)[C@@H]1O,-6,2,0,4,/,/,/,/
COc1ccc(S(=O)(=O)N(CCC(N)=O)Cc2ccco2)cc1OC,19,1,-1,98*,0.64,-2,-2,-4
Nc1nc2ccc(Cl)cc2o1,-16,/,/,13*,0.63,14*,16,37*
Nc1c(S(=O)(=O)c2ccccc2)c2nc3ccccc3nc2n1N=Cc1cccc(O)c1,/,/,/,/,0.76,/,/,/
CC(=NNC(=O)c1ccccc1Cl)c1ccccn1,/,/,/,/,0.63,/,/,/
Nc1nc(=O)n(C2OC(CO)C(O)C2O)cc1F (stereo not drawn),/,/,/,21*,/,26*,21*,53*
